# Data as given in PubChem BioAssay AID1053173 (Broad Institute, 2014).
# The whole screen tested about 1,500 compounds, of which about 390 (26%) were called active. The rule behind the calls is not given here. Not all results are given here. Potency and affinity values are given separately.
# Target: Histone-lysine N-methyltransferase NSD2 (Homo sapiens) (UniProt O96028)
# Experiment: blockers of NSD2 H4 peptide methylation – biochemical, AlphaScreen, cherry-picked samples, dose response (AID 1053173);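 note: 0% = neutral control wells and -100% = positive control wells on each plate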
# Settings: 120 min; series mostly up to 10 µM; activity change, negative = inhibition: at the top concentration
# Chain of Histone-lysine N-methyltransferase NSD2 (Homo sapiens) (O96028 whole entry, looked up): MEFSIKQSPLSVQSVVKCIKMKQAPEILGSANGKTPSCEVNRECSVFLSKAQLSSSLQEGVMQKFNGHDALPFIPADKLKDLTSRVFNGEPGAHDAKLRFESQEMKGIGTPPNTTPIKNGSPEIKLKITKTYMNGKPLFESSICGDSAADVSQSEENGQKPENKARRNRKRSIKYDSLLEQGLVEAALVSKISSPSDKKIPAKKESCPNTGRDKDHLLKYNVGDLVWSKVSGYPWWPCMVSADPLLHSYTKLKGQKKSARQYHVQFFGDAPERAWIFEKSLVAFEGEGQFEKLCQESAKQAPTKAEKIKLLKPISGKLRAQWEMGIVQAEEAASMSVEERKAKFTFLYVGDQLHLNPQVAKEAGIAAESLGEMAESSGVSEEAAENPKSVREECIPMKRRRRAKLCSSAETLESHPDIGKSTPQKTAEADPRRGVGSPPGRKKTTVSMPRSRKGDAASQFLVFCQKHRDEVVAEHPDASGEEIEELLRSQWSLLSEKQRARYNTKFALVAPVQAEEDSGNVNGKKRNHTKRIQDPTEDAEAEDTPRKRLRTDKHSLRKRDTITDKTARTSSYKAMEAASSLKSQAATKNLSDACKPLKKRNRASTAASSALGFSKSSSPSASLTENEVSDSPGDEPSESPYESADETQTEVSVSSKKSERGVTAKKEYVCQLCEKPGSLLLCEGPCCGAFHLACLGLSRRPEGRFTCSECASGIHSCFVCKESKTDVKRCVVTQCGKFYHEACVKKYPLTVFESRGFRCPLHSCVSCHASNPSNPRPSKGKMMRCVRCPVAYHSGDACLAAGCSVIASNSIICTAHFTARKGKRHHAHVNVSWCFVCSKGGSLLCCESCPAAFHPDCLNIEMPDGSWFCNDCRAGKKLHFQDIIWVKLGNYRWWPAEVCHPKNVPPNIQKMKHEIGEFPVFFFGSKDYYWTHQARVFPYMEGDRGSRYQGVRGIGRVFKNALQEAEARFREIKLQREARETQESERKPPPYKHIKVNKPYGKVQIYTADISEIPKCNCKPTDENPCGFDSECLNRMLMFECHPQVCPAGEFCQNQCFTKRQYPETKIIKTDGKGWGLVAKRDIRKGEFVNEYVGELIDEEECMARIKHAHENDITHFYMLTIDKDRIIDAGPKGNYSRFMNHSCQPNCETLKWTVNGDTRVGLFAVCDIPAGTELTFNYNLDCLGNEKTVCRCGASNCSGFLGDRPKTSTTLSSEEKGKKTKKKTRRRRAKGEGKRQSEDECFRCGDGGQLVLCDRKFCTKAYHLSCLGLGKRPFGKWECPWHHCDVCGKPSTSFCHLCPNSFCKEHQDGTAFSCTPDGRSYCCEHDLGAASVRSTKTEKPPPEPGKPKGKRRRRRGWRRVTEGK
row,SMILES,"activity change, negative = inhibition"
1,CCOc1ccccc1/C=N/NC(=O)c1nnn(-c2nonc2N)c1CN1CCC(C)CC1,-3.55% (inactive)
2,CNc1ccc(Br)cc(C(=O)/C=C/c2cccc(OC)c2OC)c1=O,-8.99% (inactive)
3,COc1cc(/C=C/c2cccc[n+]2C)ccc1OCC(=O)Nc1ccccc1C,-0.922% (inactive)
4,CC(C)(C)c1cc(C(=O)N/N=C/c2ccncc2)n[nH]1,-2.87% (inactive)
5,CC(=O)c1ccc(NC(=S)Nc2cccc3cnccc23)cc1,-1.63% (inactive)
6,COC(=O)c1c(NC(=O)C(C)C)sc(C(=O)N2CCOCC2)c1C,-0.343% (inactive)
7,COc1ccc(NC(=S)Nc2cccc3cnccc23)cc1,-4.99% (inactive)
8,Cc1ccccc1NC(=S)Nc1cccc2cnccc12,-2.75% (inactive)
9,CN(C)CCC(=O)N1C/C(=C/c2ccccc2)C(=O)/C(=C\c2ccccc2)C1,-5.71% (inactive)
10,Cn1ncc(Cl)c1C(=O)Nc1cc(C(F)(F)F)ccc1F,-1.47% (inactive)
11,COc1ccc(/C=C2/C(=O)N(c3c(F)c(F)c(F)c(F)c3F)N=C2C)cc1,0.848% (inactive)
12,O=C(COc1ccc(S(=O)(=O)N2CCCC2)cc1)Nc1ccc(F)cc1,1.47% (inactive)
13,O=C(O)CC(C(=O)O)N1C(=O)/C(=C/c2ccc(-c3nc4ccccc4s3)o2)SC1=S (stereo not given),-6.38% (inactive)
14,O=C(O)COc1ccc(/C=C/C(=O)c2ccc3ccccc3c2)cc1,-9.29% (inactive)
15,O=C(CNC(=O)c1ccccc1)Oc1ccc([N+](=O)[O-])cc1,-4.16% (inactive)
16,C=CCC1CCCCC1=C(C#N)c1ccccc1 (stereo not given),-3.42% (inactive)
17,NC1=NC(=Nc2ccc(Br)cc2)c2ccccc21,-5.36% (inactive)
18,CC(=O)Nc1ccc(S(=O)(=O)/N=C2/NC(=O)/C(=C\c3ccco3)S2)cc1,-9.65% (inactive)
19,Cc1[nH][nH]c(=O)c1C(c1ccc(-c2ccc(Cl)c(C(=O)O)c2)o1)c1c(C)[nH][nH]c1=O,-7.88% (inactive)
20,Cc1[nH][nH]c(=O)c1C(c1c(C)[nH][nH]c1=O)c1cn(C)c2ccccc12,-2.97% (inactive)
21,COc1ccc2c(c1)Cc1sc(NC(=O)c3cccnc3)nc1-2,4.51% (inactive)
22,Cc1ccc(N2CN=c3s/c(=C\c4ccccn4)c(=O)n3C2)cc1,-0.608% (inactive)

row,SMILES,"activity change, negative = inhibition"
1,COc1ccc(C=C(c2nc3ccccc3s2)c2nc3ccccc3s2)cc1O,-9.17% (inactive)
2,Cc1c(-c2cccc(Cl)c2)nc2ccccc2c1C(=O)OC/C(O)=C(\C#N)c1nc2ccccc2[nH]1,-3.82% (inactive)
3,O=C(NC1CCCc2ccccc21)c1ccccc1OC(F)F (stereo not given),0.349% (inactive)
4,O=C1Nc2ccc(S(=O)(=O)NCc3ccco3)c3cccc1c23,0.667% (inactive)
5,COc1ccc(NC2CCCN(C(=O)c3ccccc3N3CCOCC3)C2)cc1OC (stereo not given),-0.733% (inactive)
6,Cn1c(NNC(=O)c2c(F)cccc2F)cc(=O)n(C)c1=O,6% (inactive)
7,Cc1[nH][nH]c(=O)c1C(c1ccc(-c2ccccc2C(=O)O)o1)c1c(C)[nH][nH]c1=O,-9.78% (inactive)
8,Nc1nonc1-c1nc2ccccc2n1CC(=O)N/N=C/c1ccc(-c2ccccc2C(=O)O)o1,-10.2% (inactive)
9,O=C(CSc1n[nH]c(-c2ccncc2)n1)Nc1ccc(Cl)c(Cl)c1,-5.23% (inactive)
10,Cc1nnc(N/N=C\c2ccc(-c3cccc(C(=O)O)c3)o2)n1N,1.17% (inactive)
11,Cc1ccc(-c2ccc(/C=N/NC(=O)CN3CCOCC3)o2)cc1[N+](=O)[O-],-0.384% (inactive)
12,COc1cc(CC(=O)NCC2COc3ccccc3O2)cc(OC)c1OC (stereo not given),4.11% (inactive)
13,O=C(CCN1CCOCC1)NCC1COc2ccccc2O1 (stereo not given),4.15% (inactive)
14,COc1cc(C(=O)NC2CCCc3ccccc32)cc(OC)c1OC (stereo not given),-3.18% (inactive)
15,CN(C)/C=C1\C=C2C(=O)c3ccccc3N2C1=O,-11.9% (inactive)
16,Cc1c(C)c2cc(Cl)c(O)c(CN(C)C)c2oc1=O,-4.88% (inactive)
17,Nc1nonc1C(=O)NCCNC(=O)c1ccccc1F,4.89% (inactive)
18,O=C(Nc1cccnc1)c1ccc(COc2ccccc2Cl)o1,-3.23% (inactive)
19,CNc1ccc(Br)cc(C(=O)/C=C/c2ccc(OC)cc2)c1=O,-11.9% (inactive)
20,O=C(CCc1nnc(CCCCc2ccccc2)o1)NC1CCCC1,0.963% (inactive)
21,Cc1ccc(-n2nc(C(=O)NCc3ccc(C)o3)c3c4ccccc4n(C)c3c2=O)cc1,-0.692% (inactive)
22,CC(C)(C#N)NC(=O)C1CCCN1S(=O)(=O)c1ccc2ccccc2c1 (stereo not given),-3.31% (inactive)

row,SMILES,"activity change, negative = inhibition"
1,Cc1ccc2cccc(NC3OC(=O)c4ccccc43)c2n1 (stereo not given),-5.91% (inactive)
2,COc1cc(C(=O)Nn2c(O)c(C3=c4ccccc4=NC3=O)sc2=S)ccc1O,1.57% (inactive)
3,CC(=O)N1CCN(c2ccccc2NC(=O)c2ccc3ccccc3c2)CC1,4.94% (inactive)
4,CN1CCN(c2ccc(NC(=O)COc3ccc4ccccc4c3)cc2)CC1,6.91% (inactive)
5,COc1c(F)c(F)c(C(=O)Nc2cccc(Cl)c2N2CCOCC2)c(F)c1F,-1.41% (inactive)
6,Nc1c2c(=O)oc(-c3ccccc3)cc2nn1-c1ccccc1,0.608% (inactive)
7,O=C(N/N=C/c1cc2c(cc1[N+](=O)[O-])OCO2)c1ccccn1,1.47% (inactive)
8,Cc1ccccc1-c1ocnc1C(=O)Nc1ccccc1NC(=O)c1ccccn1,-3.59% (inactive)
9,O=C(Nc1cccc(C(F)(F)F)c1)c1cc(-c2ccco2)on1,-0.125% (inactive)
10,Cc1cccc(N2CCN(S(=O)(=O)c3c(C)nc4scc(C)n4c3=O)CC2C)c1 (stereo not given),4.46% (inactive)
11,O=C(Nc1cc(S(=O)(=O)Nc2ccccc2F)ccc1Cl)c1ccc(F)cc1F,-4.71% (inactive)
12,CC1CC(C)CN(C(=O)C2CCN(S(=O)(=O)c3cccs3)CC2)C1 (stereo not given),-1.91% (inactive)
13,Cn1c(=O)c2c(nc(CN3CCc4ccccc4C3)n2CCc2ccccc2)n(C)c1=O,-0.06% (inactive)
14,Cc1ccccc1-n1nc(C)c2c1N=C1C(Cl)=CC(Cl)=CN1C2c1ccc(C(=O)O)cc1 (stereo not given),-5.97% (inactive)
15,CC(C)N(Cc1ccccc1)C(=O)C1CCCN(c2ncnc3c2nc2n3CCCCC2)C1 (stereo not given),-1.45% (inactive)
16,COc1ccc(NC(=O)c2ccc(F)c(F)c2)c2ccccc12,2.95% (inactive)
17,c1ccc(-c2cc(-c3ccccc3)n3ncnc3n2)cc1,-0.881% (inactive)
18,COCCNC(=O)Cc1c(C)c2c(cc(C)c3c(C)coc32)oc1=O,-2.39% (inactive)
19,CC1CCN(C(=O)CN(Cc2ccc(Cl)cc2)S(C)(=O)=O)CC1,-3.55% (inactive)
20,CCc1ccccc1NC(=O)CSc1nc2n[nH]c(C)c2c(=N)n1-c1cccc(OC)c1,0.33% (inactive)
21,CSc1ccccc1NC(=O)CN(C)C(=O)COc1ncnc2ccccc12,4.86% (inactive)
22,CC(NC(=O)COC(=O)c1ccc([N+](=O)[O-])s1)c1ccccc1 (stereo not given),-0.22% (inactive)

row,SMILES,"activity change, negative = inhibition"
1,COCCOC(=O)C1=C(C)NC(C)=C(C(=O)OC(C)C)C1c1cccc([N+](=O)[O-])c1 (stereo not given),-0.917% (inactive)
2,Cc1nnc(N/N=C/c2ccc(-c3ccccc3F)o2)n1N,-3.53% (inactive)
3,Nn1cnnc1N/N=C\c1ccc(-c2ccccc2[N+](=O)[O-])o1,-6.2% (inactive)
4,CC(C)c1ccc(NC(=S)N2CCCC(c3ccc(F)cc3)=N2)cc1,6.21% (inactive)
5,Cc1ccc(NC(=S)N2CCC(NC(=O)c3cccc(F)c3)CC2)cc1,4.83% (inactive)
6,COc1ccc(S(=O)(=O)N2CCCC(C(=O)NCCCn3ccnc3)C2)cc1OC (stereo not given),-0.379% (inactive)
7,CC1CN(c2nc3c(c(=O)n(Cc4ccc(Cl)cc4)c(=O)n3C)n2C)CC(C)O1 (stereo not given),0.136% (inactive)
8,O=c1c2c(n3cnnc3n1-c1ccccc1)-c1ccccc1CC21CCCC1,0.452% (inactive)
9,N#Cc1cc(-c2ccccc2)nnc1Oc1ccccc1Cl,-2.46% (inactive)
10,CCN(CC)S(=O)(=O)c1ccc(-c2cn3cc(Cl)ccc3n2)cc1,4.2% (inactive)
11,COc1ccc(C(=O)N(Cc2cccs2)C2CCS(=O)(=O)C2)cc1 (stereo not given),-0.94% (inactive)
12,CCOC(=O)Nc1cc(C(=O)OC)ccc1C,-1.18% (inactive)
13,Cc1cc(C(=O)COc2cccc(-n3cnnn3)c2)c(C)n1-c1ccccc1,-0.173% (inactive)
14,O=C(Nc1ccc(Br)cc1)c1ccc(-n2cnnn2)cc1,-2.68% (inactive)
15,O=C(C1CC1)N1CCc2[nH]c3ccccc3c2C1,-2.06% (inactive)
16,C=CCn1c(N)c(C(=O)NCC2CCCO2)c2nc3ccccc3nc21 (stereo not given),2.42% (inactive)
17,COc1ccccc1NC1C=CS(=O)(=O)C1 (stereo not given),-0.449% (inactive)
18,CC1CCCC(C)N1C(=O)COC(=O)c1ccc([N+](=O)[O-])o1 (stereo not given),-9.53% (inactive)
19,COc1ccccc1NC(=O)c1ccccc1NS(=O)(=O)N1CCCC1,-2% (inactive)
20,CCN1CCc2nc3ccccc3c(C(=O)Nc3ccc(NC(C)=O)cc3)c2C1,-11.6% (inactive)
21,O=C1ON=C(c2ccccc2)/C1=C/c1ccc(O)cc1,-0.931% (inactive)
22,Nc1nc(Nc2ccccc2F)nc(NCCO)c1[N+](=O)[O-],2.06% (inactive)

row,SMILES,"activity change, negative = inhibition"
1,CCCCn1c(=O)[nH]c2nc3cc(N)ccc3nc2c1=O,0.883% (inactive)
2,COc1ccc(C(=O)NCc2nnc(SCC(=O)Nc3cc(C)cc(C)c3)o2)cc1OC,-0.567% (inactive)
3,COc1ccc(/C=N/Nc2nnc(C)n2N)cc1OC,-5.85% (inactive)
4,Cc1nnc(N/N=C/c2ccccc2O)n1N,0.875% (inactive)
5,CN(C)S(=O)(=O)c1ccc(NC(=O)CCNC(=O)c2ccco2)cc1,3.08% (inactive)
6,CC(=O)c1cccc(NC(=O)CC2CCCC2)c1,-1.9% (inactive)
7,Cc1nc2ccc(S(=O)(=O)N3CCCCC3)cc2s1,-1.08% (inactive)
8,CC(=O)NCCN1C(=O)C2C3c4ccccc4C(c4ccccc43)C2C1=O (stereo not given),4.66% (inactive)
9,CCOC(=O)c1sc2nc(C)nc(NC3CCC(O)CC3)c2c1C (stereo not given),0.285% (inactive)
10,CCCCC(=O)OCc1cn(-c2ccc(Cl)cc2)nn1,-2.69% (inactive)
11,Cc1cccc(NC(=O)C2CCN(C(=O)NCc3ccccc3)CC2)c1C,2.02% (inactive)
12,CN1C(=O)C(CCC(=O)O)NC1=S (stereo not given),-0.941% (inactive)
13,Cc1cccc(NC(=O)CSCC(=O)NCc2cccc(C(F)(F)F)c2)c1,-1.1% (inactive)
14,O=C(O)c1cc(-c2ccco2)nn1-c1ccc(Cl)cc1,-13.9% (inactive)
15,O=C(NCCCO)c1ccc2nc(-c3ccco3)c(-c3ccco3)nc2c1,-10.6% (inactive)
16,O=C1CCN(Cc2ccccc2)N1,7.16% (inactive)
17,COc1ccc2c(c1)Cc1sc(NC(=O)c3cccs3)nc1-2,-6.4% (inactive)
18,COc1ccc(C(=O)OCC(=O)Nc2c(C)n(C)n(-c3ccccc3)c2=O)cc1,5.18% (inactive)
19,O=Nc1ccc(O)c2ncccc12,1.26% (inactive)
20,Cc1ccc(C#N)c(SCc2ccccc2F)n1,-0.897% (inactive)
21,O=c1[nH]c(NCCO)c(N=Cc2ccccc2)c(=O)[nH]1,0.744% (inactive)
22,COc1ccc(C2CCc3cc4c(cc3C2=NOC(C)=O)OCO4)cc1OC (stereo not given),-3.53% (inactive)
